Unmarked numbers belong to inactive results. Rule as the data show it: active = inhibition above about 30%; inactive = the rest.

As usually defined, the inhibition is the change of the read-out against control, counted positive when it falls.

A short description of the assay: growth suppression of yeast trafficking mutant, preliminary HTS, modulators of trafficking downstream of Golgi apparatus project, 1536-format plate, OD 615 nm (AID 637). Conditions: yeast transport mutant growth, absorbance 615 nm, 18 h; hits give high values.
As for `COc1cccc(NC(=O)C2CCCN(S(=O)(=O)c3cccc4cccnc34)C2)c1` (stereo unspecified), the inhibition was -5.5%. The same measure for `CCc1nnc(NC(=O)COC(=O)CN2C(=O)c3ccccc3C2=O)s1`: -6.19%. For `O=C(C1CCN(c2nnc(-n3cccc3)s2)CC1)N1CCc2ccccc2C1`, the inhibition is -6%.

For the compound `Cc1c(C(=O)NC2CC2)oc2ccc(S(=O)(=O)N3CCCCCC3)cc12`, the inhibition is 3.44%. On to `Cc1sc2nc(SCC(=O)NCCO)n(C)c(=O)c2c1C`, for which the inhibition is -8.33%. In the case of `S=c1[nH]nc(-c2ccccc2)n1C1C=CCCC1` (stereo unspecified) it was -6.33%.

Regarding `c1ccc(N2CCN(Cc3cn4cccnc4n3)CC2)cc1`, the inhibition is -6.07%. Regarding `CCCCc1ccc(NC(=O)C2CCCO2)cc1` (stereo unspecified), the inhibition is -5.33%. In the case of `Cc1[nH]c2ccccc2c(=O)c1CN1CCCCC1` it was -3.67%; in that of `Cc1ccccc1-n1c(Cn2c(=O)sc3ccccc32)nnc1SCC(=O)N1CCCC1`, 6.89%. The same measure for `COc1ccccc1-n1c(=O)[nH]c2c(C(N)=O)nc(CC(C)C)nc21`: -2.17%; for `Cc1ccccc1-c1nc(CN2CCC(C(=O)N3CCC(C(N)=O)CC3)CC2)c(C)o1`: 4.67%. The same measure for `CCCCN(CC)CCCNC(=O)c1cc2c(=O)n(C)c3ccccc3c2n1C`: -2%; for `Cc1nn(-c2ccc(F)cc2)c2c1cc(C#N)c1nc3ccccc3n12`: -2.67%; for `CCCn1c(OC)nc2c1c(=O)n(C)c(=O)n2C`: -2.5%.

Take `CCOC(=O)Cc1ccc(NS(=O)(=O)c2ccc(SC)cc2)cc1`: the inhibition was -5.08%.
